Each structure is given as a SMILES string. ± gives the standard deviation of the averaged measurements. Over roughly 2,900 compounds, “NF-kB SEAP reporter activity, fold change vs agonist alone” has its median near 0.99; the highest 2% begin near 2.6. The sample as a whole holds a higher share of the highest values than the screen did.

These results are taken from the supplement of paper PMC10037445.

Assay [1] deals with RAW-Dual. Nature of the assay: NF-kB SEAP reporter activity, fold change vs agonist alone; higher = enhanced NF-kB activity. The following applies: library stock concentration (final ~1000-fold dilution): 10 mM, cytotoxicity flag (confluency mask): not cytotoxic. In a few lines: (§1)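 RAW-Dual macrophages (50,000 cells/well in DMEM, 384-well plates) received 50 nL of library stock by pin tool, then a PRR agonist 1 h later, and were kept at 37 °C, 5% CO2. After 20 hours, supernatant was read for IRF by QuantiLuc luminescence and for NF-κB by QuantiBlue absorbance at 620 nm. Reporter activity is fold change over agonist-alone wells. Cytotoxic wells had IncuCyte confluency below 70% of agonist controls in both mask sets.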

The test system of assay [2] is RAW-Dual. Nature of the assay: NF-kB SEAP reporter activity, fold change vs agonist alone; cytotoxicity flag (confluency mask): not cytotoxic; higher = enhanced NF-kB activity. In a few lines: as §1
Where [3] appears, read: agonist: ODN 1826 (TLR9) 0.5 ug/mL.
Where [4] appears, read: agonist: Pam2CSK4 (TLR2/6) 0.1 ug/mL.
The mark [5] stands for this setting: agonist: Pam3CSK4 (TLR2/1) 0.1 ug/mL.

Regarding `Cn1nc(C(C)(C)C)cc1C(=O)NC(Cc1cccc(Cl)c1)C(=O)NCC#N` (centres undefined), the “NF-kB SEAP reporter activity” value in the assay with RAW-Dual [1] (agonist: Imiquimod (TLR7) […]) stood at 0.765; with RAW-Dual [1] (agonist: MPLA (TLR4) […]) it was 1.05.
For `CC(C)(C)c1cc(C(=O)/C(C#N)=N/Nc2cccc(Cl)c2)no1` (library stock concentration (final ~1000-fold dilution): 10 mM), the “NF-kB SEAP reporter activity” value with RAW-Dual [2] (agonist: LPS (TLR4) 0.1 ug/mL) amounted to 4.18; with RAW-Dual [2] (setting [3]), 1.16; in the assay on RAW-Dual [2] (setting [4]), 0.423; in the assay on RAW-Dual [2] (setting [5]), 0.673.
`CC(C)(C)c1cc(C(=O)/C(C#N)=N/Nc2cccc(Cl)c2)no1`: the “NF-kB SEAP reporter activity” value with RAW-Dual [1] (agonist: Imiquimod (TLR7) […]) is 1.11; in the assay on RAW-Dual [1] (agonist: MPLA (TLR4) […]) it was 1.91.
For `C=C1CCC2C(C)(CO)C(O)CCC2(C)C1C/C=C1/C(=O)OCC1O` (centres undefined), in that order: 0.933 ± 0.078 and 0.792 ± 0.1.
In the case of `C=C1CCC2C(C)(CO)C(O)CCC2(C)C1C/C=C1/C(=O)OCC1O` (centres undefined) (library stock concentration (final ~1000-fold dilution): 10 mM), the “NF-kB SEAP reporter activity” value is 0.565 ± 0.2 in the assay on RAW-Dual [2] (agonist: LPS (TLR4) 0.1 ug/mL), 0.418 ± 0.039 in the assay with RAW-Dual [2] (setting [3]), 0.96 ± 0.18 in the assay on RAW-Dual [2] (setting [4]) and 0.65 ± 0.11 in the assay with RAW-Dual [2] (setting [5]).
As for `Cc1ccc(NC(=O)c2ccnc(C(F)(F)F)c2)cc1-c1cc(OCCO)nc(N2CCOCC2)c1`, the “NF-kB SEAP reporter activity” value with RAW-Dual [1] (agonist: Imiquimod (TLR7) […]) came out at 1.03; with RAW-Dual [1] (agonist: MPLA (TLR4) […]), 0.836.
On to `Cc1ccc(NC(=O)c2ccnc(C(F)(F)F)c2)cc1-c1cc(OCCO)nc(N2CCOCC2)c1` (library stock concentration (final ~1000-fold dilution): 10 mM), for which the “NF-kB SEAP reporter activity” value with RAW-Dual [2] (agonist: LPS (TLR4) 0.1 ug/mL) was 1.01; in the assay with RAW-Dual [2] (setting [3]), 0.551; in the assay on RAW-Dual [2] (setting [4]), 0.265; in the assay with RAW-Dual [2] (setting [5]) it was 0.438.
In the case of `Nc1nc(NCCc2ccc(O)cc2)nc2nc(-c3ccco3)nn12` (library stock concentration (final ~1000-fold dilution): 10 mM), the “NF-kB SEAP reporter activity” value in the assay with RAW-Dual [2] (agonist: LPS (TLR4) 0.1 ug/mL) turned out to be 1.81; in the assay with RAW-Dual [2] (setting [3]), 1.56; with RAW-Dual [2] (setting [4]), 1.16; in the assay on RAW-Dual [2] (setting [5]), 1.41.
For the molecule `CC(C)n1cnc2c(NCCc3ccc(O)cc3)nc(-c3csc4ccccc34)nc21`, the “NF-kB SEAP reporter activity” value in the assay with RAW-Dual [1] (agonist: Imiquimod (TLR7) […]) was found to be 2.38; in the assay on RAW-Dual [1] (agonist: MPLA (TLR4) […]), 2.64.
Regarding `CC(C)C(CO)Nc1nc(Nc2cccc(Cl)c2)c2ncn(C(C)C)c2n1` (centres undefined), the “NF-kB SEAP reporter activity” value came out at 1.19 in the assay with RAW-Dual [1] (agonist: Imiquimod (TLR7) […]) and 1.14 in the assay with RAW-Dual [1] (agonist: MPLA (TLR4) […]).
`Nc1nc(NCCc2ccc(O)cc2)nc2nc(-c3ccco3)nn12`: the figures for the “NF-kB SEAP reporter activity” value in the assay with RAW-Dual [1] (agonist: Imiquimod (TLR7) […]) and in the assay on RAW-Dual [1] (agonist: MPLA (TLR4) […]) were 1.7 and 1.36, respectively.
As to `CC(C)C(CO)Nc1nc(Nc2cccc(Cl)c2)c2ncn(C(C)C)c2n1` (centres undefined) (library stock concentration (final ~1000-fold dilution): 10 mM), the “NF-kB SEAP reporter activity” value with RAW-Dual [2] (agonist: LPS (TLR4) 0.1 ug/mL) was determined as 0.715; in the assay on RAW-Dual [2] (setting [3]), 1.05; with RAW-Dual [2] (setting [4]), 1.22; with RAW-Dual [2] (setting [5]), 0.679.
For `CC(C)n1cnc2c(NCCc3ccc(O)cc3)nc(-c3csc4ccccc34)nc21` (library stock concentration (final ~1000-fold dilution): 10 mM), in that order: 3.02, 1.56, 0.535 and 0.662.
The corresponding values for `C=C1CCC2C(C)(COC(=O)CCC(=O)O)C(OC(=O)CCC(=O)O)CCC2(C)C1C=CC1=CCOC1=O` (centres undefined) (library stock concentration (final ~1000-fold dilution): 10 mM) are 1.34, 0.979, 1.26 and 1.02.
For the molecule `C=C1CCC2C(C)(COC(=O)CCC(=O)O)C(OC(=O)CCC(=O)O)CCC2(C)C1C=CC1=CCOC1=O` (centres undefined), the “NF-kB SEAP reporter activity” value in the assay on RAW-Dual [1] (agonist: Imiquimod (TLR7) […]) was 0.865; in the assay on RAW-Dual [1] (agonist: MPLA (TLR4) […]), 1.03.
With `CN1CCN(CCCNc2ncc(Cl)c(-c3cc4c(C(=O)NC5CC5)cccc4s3)n2)CC1.Cl.Cl.Cl` (library stock concentration (final ~1000-fold dilution): 10 mM), the “NF-kB SEAP reporter activity” value in the assay on RAW-Dual [2] (agonist: LPS (TLR4) 0.1 ug/mL) was found to be 0.313 ± 0.14; in the assay on RAW-Dual [2] (setting [3]), 0.174 ± 0.0094; in the assay with RAW-Dual [2] (setting [4]), 0.0865 ± 0.0023; in the assay on RAW-Dual [2] (setting [5]) it was 0.134 ± 0.0077.
For `CN1CCN(CCCNc2ncc(Cl)c(-c3cc4c(C(=O)NC5CC5)cccc4s3)n2)CC1.Cl.Cl.Cl`, the “NF-kB SEAP reporter activity” value came to 0.215 ± 0.045 in the assay on RAW-Dual [1] (agonist: Imiquimod (TLR7) […]) and 0.2944 ± 0.00089 with RAW-Dual [1] (agonist: MPLA (TLR4) […]).
For the molecule `CCO.N#CC(=C(\N)Sc1ccccc1N)/C(C#N)=C(/N)Sc1ccccc1N` (library stock concentration (final ~1000-fold dilution): 10 mM), the “NF-kB SEAP reporter activity” value in the assay on RAW-Dual [2] (agonist: LPS (TLR4) 0.1 ug/mL) was 0.241; with RAW-Dual [2] (setting [3]), 0.368; in the assay with RAW-Dual [2] (setting [4]), 0.0792; in the assay on RAW-Dual [2] (setting [5]), 0.146.
Consider `CCO.N#CC(=C(\N)Sc1ccccc1N)/C(C#N)=C(/N)Sc1ccccc1N`, for which the “NF-kB SEAP reporter activity” value worked out at 0.206 with RAW-Dual [1] (agonist: Imiquimod (TLR7) […]) and 0.236 in the assay on RAW-Dual [1] (agonist: MPLA (TLR4) […]).
Consider `CCOC(=O)c1ccc(NC2CCCCC2)c(N)c1` (library stock concentration (final ~1000-fold dilution): 10 mM), for which the “NF-kB SEAP reporter activity” value with RAW-Dual [2] (agonist: LPS (TLR4) 0.1 ug/mL) stood at 2.07; in the assay on RAW-Dual [2] (setting [3]), 1.28; in the assay with RAW-Dual [2] (setting [4]), 0.963; in the assay with RAW-Dual [2] (setting [5]), 1.09.
As for `CCOC(=O)c1ccc(NC2CCCCC2)c(N)c1`, the figures for the “NF-kB SEAP reporter activity” value in the assay on RAW-Dual [1] (agonist: Imiquimod (TLR7) […]) and in the assay on RAW-Dual [1] (agonist: MPLA (TLR4) […]) were 1.14 and 1.57, respectively.
Regarding `CCn1cc(C(=O)O)c(=O)c2c(N)c(F)c(NC3CCCCC3)cc21`, the results for the “NF-kB SEAP reporter activity” value with RAW-Dual [1] (agonist: Imiquimod (TLR7) […]) and with RAW-Dual [1] (agonist: MPLA (TLR4) […]) were 1.75 and 1.95, respectively.
For the molecule `CCn1cc(C(=O)O)c(=O)c2cc(F)c(N3CCN(C)CC3)cc21.CS(=O)(=O)O`, the “NF-kB SEAP reporter activity” value in the assay on RAW-Dual [1] (agonist: Imiquimod (TLR7) […]) was determined as 0.916; in the assay on RAW-Dual [1] (agonist: MPLA (TLR4) […]), 0.878.
`CCn1cc(C(=O)O)c(=O)c2c(N)c(F)c(NC3CCCCC3)cc21` (library stock concentration (final ~1000-fold dilution): 10 mM): the “NF-kB SEAP reporter activity” value worked out at 4.89 in the assay with RAW-Dual [2] (agonist: LPS (TLR4) 0.1 ug/mL), 2.9 in the assay with RAW-Dual [2] (setting [3]), 1.85 with RAW-Dual [2] (setting [4]) and 3.32 in the assay on RAW-Dual [2] (setting [5]).
For `CCn1cc(C(=O)O)c(=O)c2cc(F)c(N3CCN(C)CC3)cc21.CS(=O)(=O)O` (library stock concentration (final ~1000-fold dilution): 10 mM), in that order: 0.962, 1.03, 1.11 and 1.12.
